According to PubChem BioAssay (NCI):
This is part of a sample that, as a whole, favours compounds with a hit. Of some 83,000 tested, about 20% had one in any assay.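 Single-concentration screen, 48 h exposure, 96-well plates. Endpoint: percent growth. Below 10 = active.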 Unmarked numbers belong to inactive results. Activity calls are given as the source filed them.

What follows are compounds tested on UACC-62 melanoma (assay: NCI-60 one-dose screen, 48 h (100 = growth as untreated, 0 = no growth, -100 = all killed)). Details: 10 µM unless noted.
Compound `CCS(=O)(=O)Nc1cccc(Nc2c3cccc(C)c3nc3c(C)cccc23)c1OC` has a growth of 45.5%. In the case of `Cc1nn(-c2ccccc2)c2nc3c(nc12)C1=NCCN1C(c1ccc(Cl)cc1)N3` (centres undefined), the growth is reported as 84.8%. `O=C(Nc1cccc(C2=NCCN2)c1)c1ccc(N=Nc2ccc(C(=O)Nc3cccc(C4=NCCN4)c3)cc2)cc1` was tested, and the growth was 68.4%. `COC(=O)[C@@H](Cc1c[nH]c2ccccc12)NC(=O)/C=C/c1ccccc1` gave a growth of 44.1%. In the case of `CCOC(=O)C(CCCCC(NC(C)=O)(C(=O)OCC)C(=O)OCC)(NC(C)=O)C(=O)OCC`, the growth is reported as 99.5%. Compound `COc1ccc(-c2cc(-c3cc4ccccc4oc3=O)n(-c3ccccc3)n2)cc1` has a growth of 80.3%. `CC(C)N(C(=S)SSC(=S)N(C(C)C)C(C)C)C(C)C` gave a growth of 105%. `CCOC(OCC)c1cnc2nc(NC(C)=O)[nH]c(=O)c2n1` showed a growth of 102%. In the case of `CC(C)(C)c1cc(C[P+](c2ccccc2)(c2ccccc2)c2ccccc2)cc(C(C)(C)C)c1O`, the growth is reported as -3.2% (active). `N#Cc1ccc(-c2ccc(-c3cccs3)o2)cc1F` showed a growth of 81.6%. For `CCN(C(=O)CCl)C(C)(C)C(SSSC(c1ccc(Cl)cc1)C(C)(C)N(CC)C(=O)CCl)c1ccc(Cl)cc1` (centres undefined), the growth was -2.54% (active). For `N=C(N)c1ccc(-c2ccc(-c3ccco3)o2)cc1F`, the growth was -68.6% (active). `COc1ccc(/C=C/c2nc(NCCCN(C)C)c3ccccc3n2)cc1` gave a growth of 104%. For `COc1cc2c(cc1OC)-c1cc(OC)c(OC)cc1C(CN(C)C)C2` (centres undefined), the growth was 20.4% [100 µM]. `CCCCCCCCN=C(NCCCCCCCC)SCc1cccc2ccccc12` was tested, and the growth was -82.2% (active). `N=C(N)c1ccc(-c2ccc(-c3cccs3)s2)cc1F` was tested, and the growth was -79.7% (active). For `COc1ccc2nc(-c3ccc(-c4noc(-c5ccc(Cl)cc5)n4)cc3)[nH]c2c1`, the growth was 58.3%. Work on `Cc1cccc2nc3ccccc3c(Nc3ccc(NS(C)(=O)=O)cc3)c12` yielded a growth of 63.4%. Work on `CC(C)CCSc1nc(Nc2ccccc2)c(C#N)c(-c2ccc(F)cc2)n1` yielded a growth of 82.4%. With `COc1cc(OC)cc(-c2ccc(-c3ccc(C(=N)N)s3)s2)c1` the growth was -90.5% (active). For `COc1ccc(-c2ccc(-c3ccc(C(=N)N)s3)s2)cc1`, the growth was -91% (active). In the case of `C#CCO[C@H]1CC[C@H](OCC#C)[C@@H]2[C@H]1[C@H]1C[C@@H]3[C@@]4(C)CCC[C@@](C)(C(=O)OC)[C@@H]4CC[C@@]23C=C1C(C)C`, the growth is reported as 74.6%. `COC(=O)[C@H](Cc1cn(C)cn1)NC(=O)[C@H](CC(C)C)NC(=O)Nc1cc(C(F)(F)F)cc(C(F)(F)F)c1` was tested, and the growth was -99.3% [100 µM] (active). Work on `O=C1CCCN1C1CCN2CCCc3cccc1c32` (centres undefined) yielded a growth of 93.6%. Work on `O=C(CCCN1CCC(O)(c2ccc(Br)cc2)CC1)c1ccc(F)cc1` yielded a growth of 43.6%. With `COc1ccc(/C=N/NC(N)=S)c(OC)n1` the growth was 96.8%. `CCN1C(=O)N(CC)C2C1N=C(SC)N2/N=C/C=C/c1ccccc1OC` (centres undefined) showed a growth of 30.5%. Compound `C/C(=N\Nc1ccc([N+](=O)[O-])cn1)c1ccc(N)cc1` has a growth of 99.1%. For `N/C(=N\O)c1ncc(-c2ccc(C(F)(F)F)cc2)c(NC2CCCCCC2)n1`, the growth was -88.2% [100 µM] (active). `O=[N+]([O-])c1ccc(Sc2nc(Cl)nc(NC3CCCC3)n2)cc1` was tested, and the growth was -97.4% [100 µM] (active). `Cc1cc2nc(CN)[nH]c2cc1C` was tested, and the growth was 113%. With `ClC1=NC(Cl)C(Cl)=N/C1=N\c1ncn[nH]1` (centres undefined) the growth was 83.6%. `COc1ccc(CNc2c3ccccc3nc3ccccc23)cc1F` was tested, and the growth was 42.4%. For `CCOC(=O)C1C(=O)C=C(c2ccccc2)CC1c1sc(N(C)Cc2ccccc2)nc1Cl` (centres undefined), the growth was 61.4%. `CCOC(=O)c1cc(C(=O)OCC)c(C)nc1C` was tested, and the growth was 103%. With `O=C1OCC2=C1C(c1ccccc1)c1cc3c(cc1N2CCO)CCC3` (centres undefined) the growth was 31.7%. `O=C(CC(=O)c1ccccc1F)Nc1ccc([N+](=O)[O-])cc1` was tested, and the growth was 80.1%. `Cc1cc(Nc2c3ccccc3nc3ccccc23)ccc1NS(C)(=O)=O` showed a growth of 57%. `COC(=O)CSc1ccc(Cl)cc1` gave a growth of 114%.
